Assay outcomes deposited in PubChem BioAssay by University of Kansas High Throughput Screening Laboratory.
Only a selection was taken, and hits are over-represented in it overall.
Pf apPOL block: Pf-apPOL inhibitors, biochemical, fluorescence; Plasmodium falciparum apicoplast DNA polymerase (apPOL); Recombinant Pf-apPOL, molecular beacon fluorescence, 1.5 h; inhibition, % at 10 µM; 210,000 compounds, 0.25% hits
mHTT CaM bind: mutant huntingtin-calmodulin interaction inhibitors – biochemical, AlphaScreen, primary screen. P42858. AlphaScreen His-mHTT/GST-CaM binding, luminescence. inhibition, % at 15 µM. 190,000 compounds, 3.6% hits. AID 1671202, 2021;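 also: 0% = both proteins with DMSO and 100% = one protein alone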
Starred values were filed as active, the others as inactive; i = inactive; nt = no result given. Rule as the data show it: active = inhibition above about 50%; inactive = the rest.

SMILES	Pf apPOL block	mHTT CaM bind
COc1ccc(OC)c(NC(=O)N2CCC3(CC2)Nc2cc(F)ccc2-n2cccc23)c1	1	63*
COc1cccc(N2CCN(S(=O)(=O)c3ccc4[nH]c5c(c4c3)CCCC5)CC2)c1	-4	55*
CCOc1cc(/C=C(\C#N)c2nc3ccccc3s2)ccc1O	-5	56*
COc1cc(OC)nc(SC)n1	-1	nt
O=C(NCc1ccccc1)N1CCCC2(C1)Nc1ccccc1NC2=NC1CCCC1 (stereo not drawn)	-6	100*
N#Cc1ccc(S(=O)(=O)N2CCC(c3noc(-c4ccccc4)n3)CC2)cc1	-5	-6
Cc1c(C(=O)N2CCN(c3ccc(Cl)cc3[N+](=O)[O-])CC2)oc2ccccc12	8	61*
O=[N+]([O-])c1ccc(Cl)c(N=Cc2nc(-c3ccc(Cl)cc3)oc2O)c1	0	5
CN(C)CCNC(=O)C12CC3CC(C1)CC(c1ccccc1)(C3)C2	-2	14
CCC(=O)N1N=C(c2ccc(C)cc2)CC1c1cc2cc(OC)ccc2nc1Cl (stereo not drawn)	6	-1
COc1ccc(OCC(=O)N2CCN(c3ccccn3)CC2)cc1	-2	-1
Cc1ccc(-c2csc(NC(=O)c3ccc(Br)s3)n2)o1	0	13
COc1ccc(NC(=O)C2CCc3sc(C(=O)N4CCCCC4)cc3C2)c(OC)c1 (stereo not drawn)	3	57*
O=S(=O)(c1ccc2nncn2c1)N(Cc1cccc(F)c1)c1cc(F)cc(F)c1	0	16
Cc1ccsc1C1C(C#N)=C(N)N(c2ccc([N+](=O)[O-])cc2)C2=C1C(=O)CC(C)(C)C2 (stereo not drawn)	-2	28
O=C(C1CCN(c2nc3ccc(-c4ccsc4)nc3s2)CC1)N1CCCC1	-3	12
Clc1cc(Cl)cc(N/N=C/c2ccccn2)c1	nt	i
CCOCC(=O)N1CC(c2nc(-c3ccccc3)no2)C2(CCOCC2)C1 (stereo not drawn)	-3	2
COc1cccc2c1OC(C)(C)N1N=C(c3ccco3)CC21 (stereo not drawn)	-23	55*
COCCCNC(=O)C1(C)CCC(=O)N1Cc1ccccc1OC (stereo not drawn)	-1	6
COc1ccc(C(=O)Nc2nnc(C3CC(=O)N(c4ccccc4)C3)o2)cc1OC (stereo not drawn)	-2	61*
CCCCNC(=O)CCC1N=C2c3ccccc3N=C(SCc3ccc([N+](=O)[O-])cc3)N2C1=O (stereo not drawn)	-2	3
COCCCNC(=O)C1COc2ccc(NC(=O)CC(C)C)cc2C1 (stereo not drawn)	-4	-6
Cc1cccc(C(=O)N2CCCC2c2nc(-c3ccccc3C)no2)c1 (stereo not drawn)	-3	-5
Fc1ccc(C2CC(c3ccc(I)cc3)Nc3ncnn32)cc1 (stereo not drawn)	-4	31
SMILES	Pf apPOL block	mHTT CaM bind
CCc1ccccc1NC(=O)Cn1ccc2c(=O)[nH]ccc21	30	23
COc1cc(C2CC(=O)Nc3n[nH]c(-c4ccccc4)c32)ccc1O (stereo not drawn)	1	54*
Cc1ccc(NC(=O)Cn2ccc3c(=O)[nH]ccc32)cc1C	31	16
COc1ccc(C2/C=C\CN(C(=O)c3ccc(C)cc3)[C@@H](Cc3ccccc3)C(=O)N2Cc2ccc(F)cc2)cc1 (stereo partly drawn)	-4	16
COc1ccc(C2/C=C\CN(CC3CCCCC3)CC(=O)N2Cc2ccc(F)cc2)cc1 (stereo not drawn)	-3	34
O=C1C=CC(=O)C(C2=C3C(=O)N(Cc4ccccc4)CC(=O)N3CCC2)=C1	-8	82*
CC(=O)C1=C(C)NC(SCC(=O)c2ccccc2Cl)=C(C#N)C1c1sccc1C (stereo not drawn)	-8	-56
CCCN1c2ccccc2-c2c(ssc2=S)C1(C)C	nt	48
O=C1OC(c2ccccc2Cl)=N/C1=C\c1ccc(Cl)cc1	-7	3
O=C(Cc1ccc(NC(=O)C2(c3ccc(Cl)cc3)CCCC2)cc1)N1CCC(O)CC1	-2	38
COc1ccc(-n2nc(C(=O)NCC(=O)N(C)Cc3ccccc3)c3ccccc3c2=O)cc1	0	66*
O=S(=O)(Nc1ccc(Cl)cc1F)c1ccc(Br)cc1	-6	0
CCCN1C(=O)C2CCC(=O)N2c2ccc(C(=O)NCc3cccc(OC)c3OC)cc21 (stereo not drawn)	-6	-2
CCCCNc1nc2ccncc2n(Cc2ccccc2)c1=O	-6	-2
O=C1C(=Cc2ccc3c(c2)OCO3)CCCC1=Cc1ccc2c(c1)OCO2	3	nt
Cc1ccccc1C(=O)N1CCc2c(c(C(=O)NCc3ccc(F)cc3)nn2C)C1	-12	35
O=C1CC(c2ccccc2)CC2=C1C(c1cccc(F)c1)Nc1ccccc1N2 (stereo not drawn)	-5	9
COc1ccccc1C1CC(c2ccccc2O)=NC2(CCN(C(C)C)CC2)N1 (stereo not drawn)	-3	66*
O=C1C(Nc2ccccc2)=C(N2CCCCC2)C(=O)c2ccccc21	8	24
COc1ccc(C2CC(=O)Nc3n[nH]c(-c4ccccc4)c32)c(OC)c1 (stereo not drawn)	1	80*
CC(=O)O/N=C/c1ccc(-c2ccc([N+](=O)[O-])cc2)o1	-6	i
